Assay outcomes as filed in PubChem.
aSyn 5UTR act: Activators via SNCA 5'UTR binding, MLPCN | alpha-synuclein 5'UTR reporter, activators screen | activity score, % (tested at 7.5 µM), hits read low | 300,000 tested, 7.1% active | AID 1814; in the data active = activity score below about -60%
Active calls of the source: *. Only a sample is shown.

SMILES	aSyn 5UTR act
N#Cc1ccccc1OCC(=O)Nc1ccc2c(c1)OCCCO2	-160*
COc1ccc(C=Nc2cccnc2N)cc1	-67*
CCOC(=O)N/N=C\C=C\c1ccc2c(c1)OCO2	-121*
CCN(CC)CCNC(=O)c1ccc(NC(=O)c2ccc(S(=O)(=O)N3CCCCCC3)cc2)cc1	-64*
O=C1C(Cl)=C(Nc2cccc(O)c2)C(=O)N1Cc1ccccc1	-69*
CCC1CCc2c(sc(NC(=O)c3ccco3)c2C(N)=O)C1 (stereo not drawn)	-246*
NC(=O)C1CC(=O)N(c2ccc(OCc3ccc(F)cc3)cc2)C1 (stereo not drawn)	-113*
COc1cc(OC)cc(C(=O)Oc2ccc(/C=N/Nc3nc4ccccc4s3)cc2OC)c1	-513*
Cc1nc2nc(-c3cccnc3)nn2c(C)c1Cl	-74*
COc1cc(/C=C/c2ccc3cccc(O)c3n2)cc(Br)c1OC	-81*
CCCn1nnnc1SCC(=O)c1ccc2c(c1)OCCO2	-83*
O=C(Nc1ccc(N2CCCC2)cc1)c1ccccc1F	-80*
CC(=O)Nc1ccc(-c2csc(N/N=C(/C)c3ccccc3)n2)cc1	-102*
COc1ccc(C(=O)/C=C/C(=O)N(CC(=O)NC2CCCCC2)Cc2ccc(F)cc2)c(O)c1	72
O=C(/C=C/c1ccccc1Cl)Nc1cccnc1	-150*
C#Cc1ccc([C@@H]2C=C(C(=O)N3CCN(Cc4ccccc4)CC3)O[C@H](OCCCCO)C2)cc1	99
O=C(Nc1ccc(F)cc1)c1cc2ccccc2o1	-153*
CC1(C)CC(=O)C2=C(C1)c1c(ccc3ccccc13)NC2c1ccco1 (stereo not drawn)	-193*
Cc1sc(NC(=O)CS(=O)(=O)c2ccccc2)c(C#N)c1C	-87*
CCCn1cnc2c(sc3nc4c(cc32)CSC(C)(C)C4)c1=O	-105*
COc1cccc(-c2ccc3c(N)c(C(=O)NC4CC4)sc3n2)c1	-76*
O=C1CC(c2ccccc2)Sc2nc3ccccc3n21 (stereo not drawn)	-196*
COc1ccc(-c2nnc(NC(=O)c3cccs3)s2)c(OC)c1	-76*
Nc1nnn(CC(=O)N/N=C/C=C/c2ccccc2)n1	-87*
Cc1c(OCC(=O)Nc2cccnc2)ccc2c3c(c(=O)oc12)CCC3	58
SMILES	aSyn 5UTR act
Fc1cccc2sc(N3CCCC3)nc12	-79*
C=CCNc1nnc(Sc2ncccc2[N+](=O)[O-])s1	-115*
Cc1cccnc1NC(=S)Nc1ccc(Br)cc1Cl	-174*
Cc1ccc(/C=N/NC(=O)NC2CCCCC2)o1	-66*
O=C(/C=C/c1ccc[nH]1)c1ccccc1	-64*
O=[N+]([O-])c1cc(S(=O)(=O)NCCN2CCOCC2)ccc1Sc1nnnn1-c1ccccc1	-96*
O=C(NCCCN1CCOCC1)c1sc2cc(F)ccc2c1Cl	-62*
Clc1cccc(Oc2cnc3ccccc3n2)c1	-66*
CC(C)Cc1ccc(/C=C/C(=O)N2CCOCC2)cc1	-161*
COc1cccc(NS(=O)(=O)NC(=O)c2cn(C)c3ccccc23)c1	-69*
O=C(OCc1nc2ccccc2s1)c1ccc(Br)s1	-72*
O=[N+]([O-])c1ccc(N2CCN(c3ccccc3F)CC2)nc1	-66*
Cc1ccc2oc(C(=O)Nc3nonc3C)c(C)c2c1	-106*
COc1ccccc1Nc1ccc([N+](=O)[O-])cn1	-74*
Cc1cccc(C(=O)NC(=O)Nc2c(C)cc(C)nc2C)c1	-147*
O=C(CCS(=O)(=O)c1ccccc1)N(CCCN1CCOCC1)c1nc2ccc(F)cc2s1	-132*
Cc1ccc(O)c(C(=O)CC(=O)c2cccc(F)c2)c1	-85*
Cc1ccccc1Oc1ccc(Oc2ccccc2C)nn1	-136*
N#C/C(=C\C=C\c1ccccc1[N+](=O)[O-])C(=O)NC1CCCCC1	-132*
Cc1[nH]nc(Nc2ccccc2)c1[N+](=O)[O-]	-72*
N/C(=N\OC(=O)COc1ccc2ccccc2c1Br)c1ccncc1	-92*
Nc1ccc(C(=O)N/N=C/c2cn(Cc3cccc(F)c3)c3ccccc23)cc1	70
CC(C)C(=O)Nc1nc(-c2ccc([N+](=O)[O-])cc2)cs1	-74*
CC(C)CCNC(=O)c1ccc(-c2ccccc2)cc1	-107*
O=C(OC1CCCCC1)c1cc2ccccc2oc1=O	-109*
SMILES	aSyn 5UTR act
O=C(/C=C\c1ccccc1OC(=O)c1ccccc1F)c1cc2ccccc2o1	-132*
COc1ccc2c(c1)CC/C(=C\C=C\c1ccccc1)C2=O	-64*
COc1cc(NC(=O)c2ccc3c(c2)OCO3)c2ncccc2c1	-66*
COc1ccccc1-c1nnc2n1N=C(c1ccc(O)c(O)c1)CS2	97
O=C(Nc1ccc(Cl)c(Cl)c1)N1CCCCCC1	-140*
O=C(N/N=C/c1cccs1)c1[nH]ncc1Br	-95*
O=[N+]([O-])c1cc([N+](=O)[O-])c(Oc2cccc(Cl)c2Cl)cc1NN1CCCCC1	36
O=C(CSc1ccccn1)Nc1ccc2ccccc2c1	-159*
O=C(Nc1ccc(F)cc1F)N1CCCCCC1	-86*
Oc1ccc(Br)cc1-c1cc(-c2ccccc2F)[nH]n1	-74*
Nc1ccc2c(c1)sc1ccccc12	-148*
O=C(NC12CC3CC(CC(C3)C1)C2)c1ccc(-c2ccccc2Cl)o1	-220*
N#Cc1ccc(-c2csc(NC3=NCCCCC3)n2)cc1	-73*
O=C(CCc1ccccc1)Nc1ccc2c(c1)OCCO2	-102*
CC(=O)Oc1ccc(C(=O)Nc2cc(C)on2)cc1	-84*
COc1cccc(C=O)c1OCCCOc1cccc2cccnc12	-129*
Cc1ccc(-c2nn(-c3ccccc3)cc2/C=N/NC(=O)CSc2nnc(C)n2-c2ccccc2)cc1	-125*
Cc1cc(/C=C(\C#N)C(=O)Nc2ccccc2)c(C)n1-c1cccnc1	-143*
Cc1cc(Cl)ccc1NC(=O)C1COc2ccccc2O1 (stereo not drawn)	-85*
C=CCNc1ncnc2c1[nH]c1ccc(Cl)cc12	-197*
CCCOc1ccc(N2C(=O)CC(N(O)c3ccccc3)C2=O)cc1 (stereo not drawn)	-77*
O=C(Nc1nnc(SCc2ccccc2F)s1)C1=COCCO1	-117*
O=C(c1ccccc1)c1cc2cc(Cl)ccc2[nH]1	-169*
Cc1ccc2nc(/C(C#N)=C/c3ccc(O)c(O)c3)[nH]c2c1	-222*
Cc1ccnc(Nc2nc(-c3ccc(O)c(O)c3)cs2)c1	-148*
SMILES	aSyn 5UTR act
CCOC(=O)c1sc2nc(-c3cccnc3)ccc2c1N	-150*
COc1ccc(/C=C2\SC(=O)N(CCC(=O)Nc3ccccc3)C2=O)cc1OC	82
CN(C)/C=C(\C#N)C(=O)N/N=C/c1ccc(Cl)cc1	-66*
Cc1ccccc1-c1nc2cc(Cl)ccc2o1	-183*
O=c1n(-c2ccc(Br)cc2)cnn1-c1ncccc1[N+](=O)[O-]	-101*
CCc1ccc(NC(=O)C2C3/C=C\CCCCC32)cc1 (stereo not drawn)	-165*
COc1cc(OC)c(OC)cc1CN1CCCC(C(=O)c2ccccc2SC)C1 (stereo not drawn)	50
O=c1c2[nH]c3ccc(F)cc3c2ncn1C1CCCCC1	-82*
CCOC(=O)C(C)/C(C)=N/NC(=O)c1cc2ccccc2cc1O (stereo not drawn)	62
Oc1ccc(-c2csc(Nc3ccccn3)n2)cc1O	-139*
CCCn1nnc(NC(=O)c2ccc3c(c2)OCO3)n1	-90*
Cc1ccc(C(=O)CSc2ncnc3ccccc23)o1	-121*
S=c1[nH]nc(-c2ccn[nH]2)n1-c1ccccc1Cl	-86*
Cc1cc(NC(=O)c2cncc(Br)c2)ccc1NC(=O)c1cc2ccccc2o1	78
COc1ccc2cc(-c3ccn[nH]3)ccc2c1	-124*
O=C(Nc1ccccc1)c1nnn(Cc2ccccc2)c1NC(=O)C(F)(F)F	-72*
O=C(N/N=C/C(Cl)=C\c1ccccc1)c1ccco1	-224*
